From PubChem BioAssay AID2314 (National Center for Advancing Translational Sciences (NCATS), 2010) come the findings set out here.

Out of some 300,000 compounds screened, about 37,000 (12%) were called active. The sample as a whole holds a higher share of actives than the screen did. Unmarked numbers belong to inactive results. No stated cut-off is given here; in the data, active means max response mostly above about 13% (no sharp cut-off); inactive means mostly below about 14%.

This assay can be described thus: Cycloheximide Counterscreen for Small Molecule Inhibitors of Shiga Toxin. Further: read at 38.3 µM for the half of the compounds with a filed dose; 0% is about no effect. Conditions: cell reporter, cycloheximide protein synthesis inhibition counterscreen; hits give high values. Background: The purpose of a counterscreen is to sort out artefacts and off-target activity.
As to `COC(=O)CN1C(=O)[C@H]2[C@@H](/C=C/c3ccccc3)N3C(=O)CN(CC4CC4)C(=O)[C@@]3(Cc3ccccc3)[C@H]2C1=O`, the max response is 0.35%.

Consider `Cc1cc(=O)oc2cc(OC(C)C(=O)NCCc3ccc(S(N)(=O)=O)cc3)ccc12` (stereo unspecified), for which the max response was -2.25%. With `C=CCSc1nc2c(c(=O)[nH]c(=O)n2C)n1Cc1ccccc1` the figure was -3.59%; with `O=C(NCc1ccc2c(c1)OCO2)c1sccc1Br`, 16.3% (active); with `CC1CN(S(=O)(=O)c2cccc(C(F)(F)F)c2)CN1C(=O)N1CCOCC1` (stereo unspecified), -5.77%. Under `CC(Cc1cccs1)NCc1ccc(Cl)cc1` (stereo unspecified) stands 8.85%; under `O=C(CNC(=O)c1ccccc1)Oc1ccc([N+](=O)[O-])cc1`, 0.695%.

For the molecule `Cc1cc(-c2nnc(SCC(=O)Nc3ccc(F)cc3)n2N)n[nH]1`, the max response is 0.984%. Under `NCCCCC(N)C(=O)O` (stereo unspecified) stands -7.46%; under `O=C(N/N=C\c1cccc(Br)c1)c1ccccc1-n1cccc1`, 1.75%; under `O=C(CN1CCOC1=O)N1CCCC(Nc2ccc(F)c(F)c2)C1` (stereo unspecified), 23.5% (active).

`COc1cc(S(=O)(=O)N2CCOCC2)ccc1NC(=O)COc1ccc(N(C)S(=O)(=O)c2ccc(C)cc2)cc1`: the max response is -7.22%. Turning to `Oc1ccc(-c2onc3ccc(Cl)cc23)cc1`, the max response was 15.4%.

In the case of `CS(=O)(=O)c1ccc(Cl)c(NC(=O)Nc2ccccc2)c1`, the max response is -1.05%. With `Cc1nc(NC2=NC(C(=O)Nc3ccc(Cl)cc3)CC(=O)N2)nc2ccccc12` (stereo unspecified) the figure was -1.93%; with `CCCCN(CCCC)CCCNC(=O)CN1C(=O)COc2ccc(S(=O)(=O)N3CCC(C)CC3)cc21`, -3.42%. With `O=C(N/N=C\c1ccc(-c2ccc(Cl)c(Cl)c2)o1)C(=O)N1CCCC1` the figure was -1.36%.

Consider `CCOC(=O)Cc1csc(SCC(=O)NC(C)C23CC4CC(CC(C4)C2)C3)n1` (stereo unspecified), for which the max response was -2.6%.

Turning to `CCOc1ccc2nc(Nc3nc4ccc(NC(C)=O)cc4s3)sc2c1`, the max response was -1.98%. Under `COC(=O)c1cc(NC(=O)c2ccco2)ccc1N1CCOCC1` stands -1.96%. Under `CSc1nc2sc3c(c2c(=O)[nH]1)CCc1ccccc1-3` stands -2.09%. Under `COc1ccc(/C(N)=N/OC(=O)Cc2ccccc2)cc1` stands 46.9% (active).

Take `Cc1nc(C(=O)N2CCCC(C(=O)c3ccc(Cl)cc3)C2)cs1` (stereo unspecified): the max response is 0.775%. For the molecule `CCOC(=O)N1CCN(C(=O)CNC(=O)Cc2ccc(Cl)cc2)CC1`, the max response is -1.82%. Under `O=C(CN(c1ccc2c(c1)OCCO2)S(=O)(=O)c1ccccc1)Nc1ccc2c(c1)OCO2` stands 11.4%; under `O=C(N/N=C/c1cccc([N+](=O)[O-])c1)c1ccncc1`, 11% (active); under `O=C(Cc1ccccc1)Nc1cccc(NC(=O)c2ccccc2)c1`, -0.775%. For `COc1cc(Cl)ccc1OCc1cc(C(=O)N2CC[C@@H]3CCCC[C@H]3C2)no1`, the max response is 38.6% (active). With `Cc1nonc1C1CCCN1C(=O)c1cc(COc2cccc(C(F)(F)F)c2)on1` (stereo unspecified) the figure was 27.6% (active); with `CC1CCN(C(=O)c2ccc3c(=O)n4c(nc3c2)CCCCC4)CC1`, 14.9%. In the case of `CCCCSc1nc2ccccc2[nH]1`, the max response was 30.4% (active). With `O=C1c2ccccc2C(=O)N1CCC(O)C[N+](=O)[O-]` (stereo unspecified) the figure was -2.75%. With `CCNS(=O)(=O)c1ccc(NC(=O)c2cncc(Br)c2)cc1` the figure was -2.2%; with `COc1cc(/C=N/NC(=O)c2ccoc2C)ccc1OCCN1CCCCC1`, 15.6%; with `CCCc1c(C(=O)O)cnn1-c1ccc(Cl)cc1`, -0.801%. Under `Cc1ccc(-c2cc(C(=O)N3CCc4ccccc4C3)no2)cc1` stands 10.4%; under `COC(=O)C1CCN(CC(N)=O)CC1`, -5.67%; under `CC(=O)Nc1ccc(S(=O)(=O)Nc2nccc(/C=C/c3ccccc3F)n2)cc1`, -1.75%.

As for `COC(=O)c1ccccc1NS(=O)(=O)c1ccc2[nH]c(=O)[nH]c2c1`, the max response was -1.95%. Under `COc1cccc(NC(=O)[C@H](Cc2c[nH]c3ccccc23)NC(=O)[C@@H]2Cc3ccccc3CN2)c1` stands 8.96%. Under `CN(C)c1ccc(/C=N/NC(=O)c2ccc(Cn3cc(Br)cn3)o2)cc1` stands 56.4% (active); under `CCC(=O)NC(Nc1nc2ccc(C)cc2s1)(C(=O)OC)C(F)(F)F` (stereo unspecified), 1.01%. With `CN(C)/C=C(/C(=O)c1ccccc1)S(=O)(=O)c1ccc(Cl)cc1` the figure was 9.87%; with `COc1cc(NC(=O)c2ccc3c(c2)OCO3)ccc1NC(=O)c1cccs1`, 17.8% (active).

In the case of `CC12CN(NC(=O)c3ccc(Cl)cc3)C3(C#N)CC1CCC23C` (stereo unspecified), the max response was -3.78%. Under `CCCn1c(CCNc2nc(-c3ccc(OC)cc3)cs2)nc2ccccc21` stands 6.09% (active); under `O=C(NCCNc1ccc([N+](=O)[O-])cc1)c1cccc2c(Br)cccc12`, -5.64%; under `O=S(=O)(N/N=C\c1cccn1-c1ccccc1)c1ccc2ccccc2c1`, -3.05%.

As to `O=C(OCC(=O)N1CCCC1)c1ccco1`, the max response was 10.1%. Under `Cc1cc(CN(C)C(=O)c2cc(COc3ccc(C)c(C)c3)on2)n[nH]1` stands 46% (active). For `Cc1ccc(C(=O)Nc2ccc(NC(=O)c3cccs3)cc2)c(C)c1`, the max response is 3.31%. For the molecule `CCn1c(=O)c([N+](=O)[O-])c(NCc2ccc3c(c2)OCO3)c2ccccc21`, the max response was -2.03%.

Take `Cc1cc(-n2nc(C)cc2C)n2nc(C)c(-c3ccccc3)c2n1`: the max response was -1.22%. With `Nc1cc(N2CCCCCC2)c2nonc2c1[N+](=O)[O-]` the figure was -1.67%. With `Fc1ccc2nc(-c3ccccc3)nc(SCc3nnc(-c4ccccc4)o3)c2c1` the figure was -4.64%; with `Cc1cccc(NC(=S)Nc2ccc(Br)cc2)c1`, 18.4%; with `COc1ccc(COCCN2CCN(S(=O)(=O)c3ccccc3)CCC2=O)cc1`, -3.54%. Under `CCCn1c(C)cc(/C=C(\C#N)C(=O)OCC(=O)Nc2cc(OC)c(OC)c(OC)c2)c1C` stands 31.9% (active); under `O=C(C1CCN(S(=O)(=O)c2ccc(Br)s2)CC1)N1CCN(c2ccccc2)CC1`, -2.23%; under `CCNC(=O)NC(=O)C(C)OC(=O)c1cc(S(=O)(=O)N2CCCCCC2)ccc1OC` (stereo unspecified), 15.1%. For `O=C(CN1C2=NCCN2c2ccccc21)c1cccs1`, the max response is 4.8%.

`CC1CCC2(CC1)NC(=O)N(Cc1nnc(-c3cccs3)o1)C2=O` (stereo unspecified): the max response is 7.72%. With `COc1cccc(OCc2cc(C(=O)N3CCN(C(=O)c4ccco4)CC3)no2)c1` the figure was 44.9% (active); with `CCOC(=O)[C@H]1[C@H]2COc3cc(OC)ccc3[C@@H]2N2C(=O)N(c3ccc(Br)cc3)C(=O)[C@@]12C`, -2.74%; with `CN(c1cccc(NC(=O)Nc2ccc(Cl)cc2)c1)S(C)(=O)=O`, 36.6% (active).

For the molecule `COc1ccc(S(=O)(=O)N(C)CC(=O)N2CCCC2)cc1`, the max response was -3.08%.
